# Results as given in article PMC5540273 (PLoS ONE, 2017).
# Columns and labels:
# Details in all cases: concentration: 1 μM, replicates: in singlicate; n = 1
# EPHA7 = tested on: EPHA7
# EPHA8 = tested on: EPHA8
# EPHB1 = tested on: EPHB1
# EPHB2 = tested on: EPHB2
# EPHB3 = tested on: EPHB3
# EPHB4 = tested on: EPHB4
# EPHB6 = tested on: EPHB6
# ERBB2 = tested on: ERBB2
# ERBB3 = tested on: ERBB3
# ERBB4 = tested on: ERBB4
# ERK1 = tested on: T1, ERK1
# T1 construct: gene MAPK3
# ERK2 = tested on: T2, ERK2
# T2 construct: gene MAPK1
# ERK3 = tested on: T3, ERK3
# T3 construct: gene MAPK6
# ERK4 = tested on: T4, ERK4
# T4 construct: gene MAPK4
# ERK5 = tested on: T5, ERK5
# T5 construct: gene MAPK7
# ERK8 = tested on: T6, ERK8
# T6 construct: gene MAPK15
# ERN1 = tested on: ERN1
# FAK = tested on: T7, FAK
# T7 construct: gene PTK2
# FER = tested on: FER
# FES = tested on: FES
# 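Also: KINOMEscan kinase panel screen.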
Structure (SMILES),%Inh (EPHA7) [%],%Inh (EPHA8) [%],%Inh (EPHB1) [%],%Inh (EPHB2) [%],%Inh (EPHB3) [%],%Inh (EPHB4) [%],%Inh (EPHB6) [%],%Inh (ERBB2) [%],%Inh (ERBB3) [%],%Inh (ERBB4) [%],%Inh (ERK1) [%],%Inh (ERK2) [%],%Inh (ERK3) [%],%Inh (ERK4) [%],%Inh (ERK5) [%],%Inh (ERK8) [%],%Inh (ERN1) [%],%Inh (FAK) [%],%Inh (FER) [%],%Inh (FES) [%]
c1ccc(Oc2ccc(Nc3ccnc4cc(-c5ccc(CN6CCCCC6)o5)ccc34)cc2)nc1 [GW567143],0,12,6,0,4,7,66,18,96,51,13,0,0,0,0,0,26,0,4,0
Cn1cc(-c2ccc3c(c2)CCN3C(=O)Cc2cc(F)cc(C(F)(F)F)c2)c2c(N)ncnc21 [GSK2635225],2,2,21,15,12,8,44,10,0,0,15,0,0,24,0,8,6,11,34,0
O=C(Nc1n[nH]c2nc(-c3cccc(O)c3)ccc12)C1CC1 [SB-711805],11,30,14,0,1,5,48,0,0,0,0,0,0,0,47,42,0,0,36,0
CC(=O)Nc1cn2nc(Oc3cccc(NC(=O)c4cccc(C(F)(F)F)c4)c3)ccc2n1,7,99.5,95.1,98.6,5,90.9,98.1,6,41,4,0,0,0,0,0,19,0,13,3,0
Cl.Cl.NCC(NC(=O)c1cc(-c2cccnc2)c(-c2ccnc3[nH]ccc23)s1)c1ccccc1 (stereo not shown) [GSK1323434],17,33,23,22,0,18,21,58,1,48,0,8,3,33,0,16,6,0,50,44
CSc1ccc(NC2=C(c3ccc(Cl)cc3)C(=O)NC2=O)cc1 [SB-317658],0,5,0,6,21,11,0,0,0,0,9,29,11,0,0,13,47,7,0,29
Cc1cc(-c2c(-c3ccc(F)cc3)ncn2CCCN2CCOCC2)nc(N)n1 [SB-222517],0,0,0,12,29,10,0,0,0,0,4,21,0,0,0,6,0,0,16,35
CCNC(=O)/C=C/c1n[nH]c2cc(Sc3ccccc3C(=O)NC)ccc12,0,0,0,1,10,14,20,16,3,1,8,43,13,15,3,28,15,0,4,24
N#Cc1cnc2cc(-c3cnc(CNCCN4CCOCC4)s3)ccc2c1Nc1ccc(Oc2ccccc2)cc1 [GW664114],0,25,0,7,10,10,21,79,100,100,0,0,0,48,0,0,21,0,82,94.9
CCn1cnc2c(NCc3ccccc3)ncnc21 [SKF-96418],0,0,0,0,0,0,0,24,28,4,0,0,7,17,0,4,19,0,0,3
CC(C)c1nc(-c2ccc(F)c(NS(=O)(=O)c3c(F)cccc3F)c2)c(-c2ccnc(Nc3ccc(N4CCOCC4)nc3)n2)s1 [GSK1804250],12,70,21,0,24,12,97.3,95.8,98.8,78,8,0,1,0,10,38,49,0,41,15
COc1ccc(NC(=O)c2ccoc2)cc1-c1ccc(C(=O)NCC2CC2)cc1 [GW810437],0,1,4,0,0,0,24,15,12,7,0,7,0,6,7,0,33,0,0,7
N#CC1(c2cccc(C(=O)Nc3cccc(Oc4ccc5nc(NC(=O)C6CC6)sc5n4)c3)c2)CC1,0,98.9,95.8,100,50,95.9,99.5,22,0,0,0,0,0,0,0,29,0,17,22,0
Fc1cc(Cl)ccc1Nc1ccnc2cc(-c3ccc(CN4CCSCC4)o3)ccc12 [GW560106],0,72,43,19,0,50,91.2,44,77,39,17,0,0,0,0,0,6,0,37,0
